Screening results: PubChem BioAssay, The Scripps Research Institute Molecular Screening Center
This is a sample that favours compounds with a hit; in the whole collection about 3.4% have one here.
HGIII-sPLA2 inh = Inhibits HGIII-sPLA2 liposome hydrolysis, primary screen; QFRET BODIPY PC-A2 liposome hydrolysis, fluorescence; 0.56% of 370,000 active; inhibition, % at 12.2 µM;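 active = inhibition above mean plus 3 SD of compounds lying within the high and low control bounds, cut at about 19% in these data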;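 also: 0% = median of test compound wells and 100% = no enzyme DMSO wells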
ADAM17 inh = ADAM17 inhibition, QFRET primary screen; inhibition, % at 6.95 µM; 0.83% of 370,000 active; recombinant ADAM17, EDANS/DABCYL FRET peptide cleavage;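 active = inhibition above the mean of compounds lying between control limits plus 3 SD, set per campaign, cut at about 8.5% in these data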;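 also: 0% = DMSO-only wells as the low control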
proKLK7 act = proKLK7 (human) activation, primary screen | purified proKLK7, EDANS-DABCYL substrate fluorescence; 100% is mature enzyme control, 0% vehicle | activation, % at 7 µM | 0.9% of 370,000 active;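 active = activation above the mean of all tested compounds plus 3 SD, computed per campaign excluding outliers beyond control limits, cut at about 13% in these data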
PLCg1 inh = inhibitors of human phospholipase C gamma1 | P19174 | purified PLC-gamma1, fluorogenic substrate, fluorescence | inhibition, % at 12.2 µM | 0.84% of 370,000 active | AID 720700; in the data active = inhibition above about 9.5%
PLC-beta3 inh = blocks human PLC-beta3 enzyme activity | Q01970 | Purified PLC-beta3, fluorogenic substrate, fluorescence | inhibition, % at 12.2 µM | 0.18% of 370,000 active; in the data active = inhibition above about 11%;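 also: 0% = median of compound wells on plate and 100% = full blocker control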
Target sequence (Q01970 whole entry, looked up): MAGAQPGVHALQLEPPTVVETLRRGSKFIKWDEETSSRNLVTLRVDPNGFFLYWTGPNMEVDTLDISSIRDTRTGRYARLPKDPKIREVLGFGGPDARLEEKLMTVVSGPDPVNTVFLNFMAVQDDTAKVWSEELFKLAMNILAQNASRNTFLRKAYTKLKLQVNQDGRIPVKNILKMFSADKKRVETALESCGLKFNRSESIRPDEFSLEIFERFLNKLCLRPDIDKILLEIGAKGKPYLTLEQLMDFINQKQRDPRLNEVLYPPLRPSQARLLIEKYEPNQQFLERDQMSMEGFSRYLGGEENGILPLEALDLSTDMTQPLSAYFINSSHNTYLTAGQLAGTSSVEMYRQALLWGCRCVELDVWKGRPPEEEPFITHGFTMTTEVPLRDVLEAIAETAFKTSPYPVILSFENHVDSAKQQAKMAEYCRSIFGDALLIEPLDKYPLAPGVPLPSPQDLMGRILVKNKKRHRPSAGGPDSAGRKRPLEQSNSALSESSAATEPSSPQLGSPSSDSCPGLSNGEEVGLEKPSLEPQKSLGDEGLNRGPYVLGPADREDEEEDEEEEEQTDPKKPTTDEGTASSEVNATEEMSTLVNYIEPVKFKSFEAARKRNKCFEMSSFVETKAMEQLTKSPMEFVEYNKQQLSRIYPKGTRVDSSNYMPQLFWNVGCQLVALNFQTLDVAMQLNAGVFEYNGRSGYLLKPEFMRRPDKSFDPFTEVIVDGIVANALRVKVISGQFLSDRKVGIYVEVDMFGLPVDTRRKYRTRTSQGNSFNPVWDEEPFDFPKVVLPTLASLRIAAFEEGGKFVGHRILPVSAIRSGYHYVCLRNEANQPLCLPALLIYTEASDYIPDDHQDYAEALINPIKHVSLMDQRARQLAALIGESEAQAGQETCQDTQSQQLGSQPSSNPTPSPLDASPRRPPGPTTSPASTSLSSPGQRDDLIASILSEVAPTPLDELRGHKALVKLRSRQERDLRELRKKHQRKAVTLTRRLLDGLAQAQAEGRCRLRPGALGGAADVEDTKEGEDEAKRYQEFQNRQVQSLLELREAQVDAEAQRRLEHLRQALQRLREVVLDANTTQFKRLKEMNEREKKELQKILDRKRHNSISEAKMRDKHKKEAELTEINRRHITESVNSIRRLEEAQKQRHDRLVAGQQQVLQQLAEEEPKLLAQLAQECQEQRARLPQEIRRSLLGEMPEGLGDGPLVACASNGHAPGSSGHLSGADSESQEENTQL
ADAM10 inh = inhibits human ADAM10. inhibition, % at 7 µM. recombinant ADAM10, EDANS/DABCYL FRET peptide cleavage, 3 h. 0.62% of 370,000 active. O14672;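 active = inhibition above a per-campaign cutoff equal to the mean of compounds falling between control-based bounds plus 3 SD, cut at about 20% in these data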;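 also: 0% = DMSO wells while the 100% control is not disclosed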
ADAM10 confirm = confirmation of inhibitors of human ADAM10 | shares compounds with ADAM10 inh | ADAM10 QFRET peptide cleavage, EDANS fluorescence | inhibition, % at 6.95 µM | 1% of 2,100 active | AID 743208;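 active = inhibition above about 20% chosen separately for each screening run, limit read from the data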;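 also: 0% = DMSO wells and 100% = marimastat wells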
ADAM17 counter = counter-screen for ADAM10 exosite inhibitors: inhibitors of human ADAM17. shares compounds with ADAM10 inh. AID 743214. ADAM17 QFRET peptide cleavage, EDANS fluorescence. 0.5% of 2,100 active. inhibition, % at 6.95 µM;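 active = mean triplicate inhibition above the solvent-only control wells' mean plus 3 SD, cut at about 12% in these data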;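 also: 0% = DMSO wells and 100% = marimastat wells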
ADAM10 ctr = counter-screen for ADAM17 exosite inhibitors: inhibitors of human ADAM10 | shares compounds with ADAM17 inh | recombinant ADAM10, EDANS/DABCYL FRET peptide cleavage, 3 h | inhibition, % at 6.95 µM | 47% of 2,900 active | AID 743256;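 active = mean inhibition over the triplicate runs exceeds the activity threshold set in the earlier primary screen, cut at about 20% in these data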;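 also: 0% = DMSO wells and 100% = marimastat wells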
ADAM17 confirm = human ADAM17 inhibition, confirmation. shares compounds with ADAM17 inh. recombinant ADAM17, EDANS/DABCYL QFRET peptide cleavage. inhibition, % at 6.95 µM. 65% of 2,900 active. AID 743257;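 active = mean inhibition across replicates above the hit cutoff set in the primary screen, cut at about 8.5% in these data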;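 also: 0% = DMSO wells and 100% = marimastat wells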
An asterisk follows results filed as active.

What do the screens show for `Cn1nc(C(C)(C)C)cc1C(=O)N1CCCCC1c1cc(C(=O)Nc2ccc(F)c(Cl)c2)no1` (configuration not stated)?
HGIII-sPLA2 inh: -18; ADAM17 inh: 12*; proKLK7 act: 1; PLCg1 inh: 1; PLC-beta3 inh: -3; ADAM10 inh: 20*; ADAM10 confirm: 5; ADAM17 counter: 2; ADAM10 ctr: 20*; ADAM17 confirm: 12*

How did COc1ccc(-c2cn[nH]c2-c2ccc(OCc3ccccc3)cc2O)cc1 do in these assays?
HGIII-sPLA2 inh: -32; ADAM17 inh: 7; proKLK7 act: 0; PLCg1 inh: 1; PLC-beta3 inh: 1; ADAM10 inh: 20*; ADAM10 confirm: 14; ADAM17 counter: 5

What do the screens show for `CCOC(=O)[C@]12CCCC=C1N(CCCOC)C(=O)[C@@H]2CC(=O)N1CCCC1`?
HGIII-sPLA2 inh: 6; ADAM17 inh: -1; proKLK7 act: 0; PLCg1 inh: 0; PLC-beta3 inh: 2; ADAM10 inh: -2

Results for COCCNC(=O)c1c[nH]c2ccc(S(=O)(=O)N3CCOCC3)cc2c1=O ?
HGIII-sPLA2 inh: 1; ADAM17 inh: -35; proKLK7 act: -17; PLCg1 inh: 0; PLC-beta3 inh: -1; ADAM10 inh: -82

What do the screens show for `Cc1nc(C(F)(F)F)ccc1C(=O)N1CCC1(C)C(=O)NS(=O)(=O)c1cccc(F)c1` (configuration not stated)?
HGIII-sPLA2 inh: -2; ADAM17 inh: -2; proKLK7 act: 1; PLCg1 inh: 0; PLC-beta3 inh: 3; ADAM10 inh: -4

What do the screens show for `O=C(COCc1ccccc1)N1CC[C@H]2[C@H](CCCN2Cc2ccccc2)C1`?
HGIII-sPLA2 inh: -2; ADAM17 inh: -1; proKLK7 act: 0; PLCg1 inh: 1; PLC-beta3 inh: 3; ADAM10 inh: 1

Results for O=C1OCCN1C(=O)[C@H]1[C@H](c2ccccc2)C(c2cccc(Cl)c2)=NN1c1ccc(Br)cc1 ?
HGIII-sPLA2 inh: -11; ADAM17 inh: -131; proKLK7 act: -91; PLCg1 inh: -213; PLC-beta3 inh: -307; ADAM10 inh: inactive

How did CC(C)C[C@H](NC(=O)c1nc[nH]c1C(=O)NCCCCCNC(=O)OC(C)(C)C)C(=O)OC(C)(C)C do in these assays?
HGIII-sPLA2 inh: -20; ADAM17 inh: 9.8*; proKLK7 act: -1; PLCg1 inh: -3; PLC-beta3 inh: -1; ADAM10 inh: 23*; ADAM10 confirm: 4; ADAM17 counter: 0; ADAM10 ctr: 35*; ADAM17 confirm: 15*

What do the screens show for `C=CCC[C@H](Cc1ccc(F)cc1)C(=O)OC[C@@H](Cc1c[nH]c2ccccc12)NC(=O)[C@@H](CC=C)CC(=O)N[C@@H](CO)Cc1ccccc1`?
HGIII-sPLA2 inh: -72; ADAM17 inh: 11*; proKLK7 act: 1; PLCg1 inh: 1; PLC-beta3 inh: 5; ADAM10 inh: 22*; ADAM10 confirm: 9; ADAM17 counter: 2; ADAM10 ctr: 8; ADAM17 confirm: 7

What do the screens show for `Cc1cccc(NC(=O)c2nc[nH]c2C(=O)N[C@H](C)c2ccccc2)c1`?
HGIII-sPLA2 inh: -14; ADAM17 inh: 7; proKLK7 act: 0; PLCg1 inh: 2; PLC-beta3 inh: 3; ADAM10 inh: 23*; ADAM10 confirm: 6; ADAM17 counter: 2

Results for COc1ccc(C(=O)N2CCC(Oc3cccnc3)CC2)c(OC)c1 ?
HGIII-sPLA2 inh: 0; ADAM17 inh: -5; proKLK7 act: 1; PLCg1 inh: -1; PLC-beta3 inh: 2; ADAM10 inh: -3

What do the screens show for `CC(=O)NNc1nc(-c2ccccc2)cs1`?
HGIII-sPLA2 inh: 4; ADAM17 inh: -1; proKLK7 act: -1; PLCg1 inh: -56; PLC-beta3 inh: -67; ADAM10 inh: -8

How did CCOC(=O)CCCNC(=O)OCCCN1CCC2(CCC(c3ccccc3)CC2)C1=O (configuration not stated) do in these assays?
HGIII-sPLA2 inh: -7; ADAM17 inh: -3; proKLK7 act: 0; PLCg1 inh: 0; PLC-beta3 inh: 1; ADAM10 inh: -6

How did CCOc1ccc(-c2cc(C(=O)N3CCC(C)CC3)c3ccccc3n2)cc1 do in these assays?
HGIII-sPLA2 inh: 11; ADAM17 inh: -27; proKLK7 act: -20; PLCg1 inh: -52; PLC-beta3 inh: -99; ADAM10 inh: -98

What do the screens show for `O=C(Cc1ccc(Br)cc1)Nc1cccc(S(=O)(=O)N2CCCCC2)c1`?
HGIII-sPLA2 inh: -32; ADAM17 inh: 12*; proKLK7 act: 1; PLCg1 inh: 3; PLC-beta3 inh: 9; ADAM10 inh: 23*; ADAM10 confirm: 3; ADAM17 counter: 2; ADAM10 ctr: 7; ADAM17 confirm: 6

How did CCc1nc(N2CCN(C(=S)NCCCOC)CC2)c2c3c(sc2n1)CCCC3 do in these assays?
HGIII-sPLA2 inh: -20; ADAM17 inh: 14*; proKLK7 act: 1; PLCg1 inh: 4; PLC-beta3 inh: 2; ADAM10 inh: 20*; ADAM10 confirm: 4; ADAM17 counter: 2; ADAM10 ctr: 13; ADAM17 confirm: 8

How did CC(C)Oc1ccc(C(=O)NC2(C(F)(F)F)NC(=O)N(CCCc3ccccc3)C2=O)cc1 (configuration not stated) do in these assays?
HGIII-sPLA2 inh: -22; ADAM17 inh: 10*; proKLK7 act: 0; PLCg1 inh: -1; PLC-beta3 inh: 0; ADAM10 inh: 25*; ADAM10 confirm: 5; ADAM17 counter: 1; ADAM10 ctr: 31*; ADAM17 confirm: 18*

Results for CC(C)(C)OC(=O)NCc1ccc(CNC(=O)c2[nH]cnc2C(=O)NCC(=O)OCc2ccccc2)cc1 ?
HGIII-sPLA2 inh: -22; ADAM17 inh: 5; proKLK7 act: 0; PLCg1 inh: 4; PLC-beta3 inh: 2; ADAM10 inh: 11

What do the screens show for `COC(=O)c1nn(-c2ccccc2)c(Sc2ccc(Cl)cc2)c1/C=N/O`?
HGIII-sPLA2 inh: -12; ADAM17 inh: 4; proKLK7 act: 0; PLCg1 inh: -1; PLC-beta3 inh: -2; ADAM10 inh: 7
